From PubChem BioAssay (NCATS)
“And” between values parts separate entries of the source, which are not always exact repeats. Equal entries are not always repeated. Results filed as inconclusive are left out. Values without a mark were called inactive. Calls follow the shape of the dose curve; as a rule, active = well fitted curve in the direction sought with a large enough effect in the signal ratio, with a control signal flat; inconclusive = small, poorly fitted or top-dose-only effect, or a change in a side signal; inactive = no such curve, though single readings can be large or run the other way; the % refers to the signal ratio.

These compounds were tested against Glucocorticoid receptor (Homo sapiens) (UniProt P04150) (assay: qHTS assay for small molecule agonists of glucocorticoid receptor signaling (AID 588532;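 also: 100% = dexamethasone at 0.1 µM and 0% = DMSO only wells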)). Details: HeLa MMTV-bla, beta-lactamase ratio, agonist, 18 h; activation: hits give high values, percent of dexamethasone control, DMSO zero.
Sequence of Glucocorticoid receptor (Homo sapiens) (P04150 whole entry, looked up): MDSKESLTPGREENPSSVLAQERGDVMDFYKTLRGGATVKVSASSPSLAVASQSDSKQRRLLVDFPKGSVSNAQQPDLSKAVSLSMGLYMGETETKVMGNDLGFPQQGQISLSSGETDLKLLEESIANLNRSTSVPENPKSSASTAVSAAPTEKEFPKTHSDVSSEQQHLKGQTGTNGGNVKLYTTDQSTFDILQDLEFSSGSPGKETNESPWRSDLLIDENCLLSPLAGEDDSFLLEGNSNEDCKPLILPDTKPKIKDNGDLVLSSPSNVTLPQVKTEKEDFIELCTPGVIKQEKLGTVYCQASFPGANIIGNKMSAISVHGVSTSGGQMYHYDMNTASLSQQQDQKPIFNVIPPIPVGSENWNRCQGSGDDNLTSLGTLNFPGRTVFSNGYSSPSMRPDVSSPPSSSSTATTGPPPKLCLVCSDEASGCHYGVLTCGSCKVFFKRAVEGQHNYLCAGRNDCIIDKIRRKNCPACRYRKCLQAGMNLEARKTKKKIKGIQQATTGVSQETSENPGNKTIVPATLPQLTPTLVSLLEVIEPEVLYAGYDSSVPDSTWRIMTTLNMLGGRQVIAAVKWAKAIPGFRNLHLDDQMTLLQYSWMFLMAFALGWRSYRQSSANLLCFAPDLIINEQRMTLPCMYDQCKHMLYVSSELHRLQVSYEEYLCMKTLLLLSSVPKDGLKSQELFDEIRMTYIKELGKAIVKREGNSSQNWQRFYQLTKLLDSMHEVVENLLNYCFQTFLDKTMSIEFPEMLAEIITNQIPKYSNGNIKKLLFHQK
In short: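 Using MMTV-bla HeLa cells in medium with 1% stripped FBS and 25 mM HEPES, compounds were titrated and incubated overnight-length (18 h). Beta-lactamase cleavage of CCF4 was quantified by dual-emission fluorescence.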
With `C/C(=N\NC(=O)Nc1cc(F)cc(F)c1)c1ncccc1C(=O)O` the activation was 10.9% and -10.6%.
`CCCC1COC(Cn2cncn2)(c2ccc(Cl)cc2Cl)O1` (stereo unspecified) was tested, and the activation was 4.96% and -1.29%.
With `Cc1cnc(C2=NC(C)(C(C)C)C(=O)N2)c(C(=O)O)c1` (stereo unspecified) the activation was 0.844% and 5.59%.
`O=S(=O)(c1ccc(O)cc1)c1ccc(O)cc1` showed an activation of -0.412%.
Work on `CCOP(=O)(O)C(N)=O` yielded an activation of 4.17%.
`CCOc1nc(NC)nc(NC(=O)NS(=O)(=O)c2ccccc2C(=O)OC)n1` was tested, and the activation was 15%.
`COc1ccc(O)c(C(C)(C)C)c1` gave an activation of -14%.
For `CCOP(=S)(OCC)SCC(=O)NC(C)C`, the activation was 3%.
With `NS(=O)(=O)C(F)(F)C(F)(F)C(F)(F)C(F)(F)C(F)(F)C(F)(F)C(F)(F)C(F)(F)F` the activation was -2.51%.
`Clc1ccc([C@]2(Cn3cncn3)C[C@@H](Br)CO2)c(Cl)c1` was tested, and the activation was 7.46% and -5.85%.
Compound `C/C(=N\C(N)=O)N(C)Cc1ccc(Cl)nc1` has an activation of -1.3%.
For `O=S1OC[C@@H]2[C@H](CO1)[C@@]1(Cl)C(Cl)=C(Cl)[C@]2(Cl)C1(Cl)Cl` (stereo partly specified), the activation was -18.2% and -5.58%.
`FC(F)(F)c1ccc(OCCCOc2c(Cl)cc(OCC=C(Cl)Cl)cc2Cl)nc1` gave an activation of 9.84%.
`C=CCC1=C(C)[C@@H](OC(=O)[C@@H]2[C@@H](C=C(C)C)C2(C)C)CC1=O` showed an activation of 1.31%.
`Cc1ccccc1C(=O)Nc1cccc(OC(C)C)c1` was tested, and the activation was 2.19%.
`Nc1ccc([N+](=O)[O-])cc1Cl` showed an activation of -4.74%.
Work on `CCCCC(CC)C(=O)Cl` (stereo unspecified) yielded an activation of -0.757%.
Compound `CCNc1nc(NC(C)(C)C)nc(SC)n1` has an activation of 4.35%.
`CCOP(=O)(OCC)SCSC(C)(C)C` gave an activation of -2.2%.
Compound `CNC(=O)Oc1ccc(N(C)C)c(C)c1` has an activation of -10.5%.
`COC(=O)c1ccccc1CS(=O)(=O)NC(=O)Nc1nc(OC)cc(OC)n1` showed an activation of -0.772%.
For `Cc1cc(Cl)ccc1OCC(=O)O`, the activation was -2.21% and 11.1%.
`CCOP(=S)(OCC)Oc1cnc2ccccc2n1` gave an activation of -1.45%.
`O=[N+]([O-])c1ccc(Oc2ccc(C(F)(F)F)cc2[N+](=O)[O-])cc1` gave an activation of -2.99%.
For `C/C=C(\C)C(=O)O[C@H]1C[C@@H](OC(C)=O)[C@@]2(C(=O)OC)CO[C@H]3[C@@H](O)[C@@](C)([C@]45O[C@@]4(C)[C@H]4C[C@@H]5O[C@@H]5OC=C[C@@]54O)[C@H]4[C@]1(CO[C@]4(O)C(=O)OC)[C@@H]32`, the activation was 4.96%.
`C=CC1(C)OC(=O)N(c2cc(Cl)cc(Cl)c2)C1=O` (stereo unspecified) gave an activation of -11.4%.
